Among all 39,000 compounds or so, about 3,300 (8.5%) were called active. For the sample, actives were picked, then their nearest neighbours and some compounds at random.

This assay has as its system HepG2. Put plainly: cytotoxicity call (relative viability < 0.9). As to conditions: 10 µM.
Consider `CN1C(=O)c2cc(NC(=O)C3CCOCC3)ccc2OC[C@@H]2O[C@@H](CC(=O)NCCc3ccncc3)CC[C@@H]21`, for which the cytotoxicity call is “inactive”. As to `O=C(C[C@@H]1C=C[C@@H](NC(=O)c2cccnc2)[C@H](CO)O1)NCCN1CCCCC1`, the cytotoxicity call was “inactive”.

As to `C[C@@H]1CN([C@H](C)CO)C(=O)c2cccc(NC(=O)c3ccc(-c4nccs4)cc3)c2O[C@H]1CN(C)Cc1ccc(C(F)(F)F)cc1`, the cytotoxicity call was “inactive”. `CC(=O)N1CCC[C@H](C(=O)O)C1`: the cytotoxicity call is “inactive”. To `C[C@H]1CN([C@@H](C)CO)C(=O)c2cc(NC(=O)Nc3ccc(C(F)(F)F)cc3)ccc2O[C@@H]1CN(C)C(=O)Nc1ccc2c(c1)OCO2` belongs “active”. `COc1ccc(S(=O)(=O)N(C)C[C@@H]2OCc3cnnn3CCCC(=O)N([C@H](C)CO)C[C@H]2C)cc1`: the cytotoxicity call is “inactive”. Regarding `COc1ccc(S(=O)(=O)Nc2cccc3c2O[C@H](CN(C)S(=O)(=O)c2cccs2)[C@@H](C)CN([C@H](C)CO)C3=O)cc1`, the cytotoxicity call is “inactive”.

Regarding `Cc1ccc(S(=O)(=O)Nc2ccc3c(c2)CC(=O)N([C@@H](C)CO)C[C@H](C)[C@H](CN(C)S(C)(=O)=O)O3)cc1`, the cytotoxicity call is “inactive”.

Take `COc1cccc(CN(C)C[C@H]2OCc3ccccc3-c3c(n(C)c4ccccc34)C(=O)N([C@@H](C)CO)C[C@@H]2C)c1`: the cytotoxicity call is “inactive”. As for `COc1ccc(S(=O)(=O)N(C)C[C@H]2Oc3ccc(NC(=O)CCC(F)(F)F)cc3CC(=O)N([C@@H](C)CO)C[C@H]2C)cc1`, the cytotoxicity call was “inactive”. Under `C[C@@H]1CCCCO[C@@H](CN(C)C(=O)Cc2ccccc2)[C@H](C)CN([C@@H](C)CO)C(=O)c2cc(NS(=O)(=O)c3ccc(F)cc3)ccc2O1` stands “inactive”; under `C[C@@H]1CCCCO[C@H](CN(C)Cc2ccc3c(c2)OCO3)[C@@H](C)CN([C@H](C)CO)C(=O)c2cc(NS(=O)(=O)c3ccc(Cl)cc3)ccc2O1`, “inactive”; under `COc1ccc(S(=O)(=O)Nc2ccc3c(c2)CC(=O)N([C@@H](C)CO)C[C@H](C)[C@@H](CN(C)Cc2ccc(Cl)c(Cl)c2)O3)cc1`, “inactive”. Turning to `COCCOC(=O)N1C(=O)[C@@]2(c3cc(C#CC4=CCCCC4)ccc31)[C@H](C(=O)N1CCN(c3ncccn3)CC1)[C@H]1C(=O)O[C@H](c3ccccc3)[C@H](c3ccccc3)N1[C@@H]2c1ccc(O)cc1`, the cytotoxicity call was “inactive”.

`O=C(Nc1ccc(Cl)cc1C(=O)c1ccc(Cl)cc1)c1cc(Br)ccc1NS(=O)(=O)c1ccc(Cl)cc1`: the cytotoxicity call was “active”.

Turning to `COc1ccc(NC(=O)N(C)C[C@@H]2Oc3ccc(NC(=O)Nc4ccc(C(F)(F)F)cc4)cc3CC(=O)N([C@H](C)CO)C[C@@H]2C)cc1`, the cytotoxicity call was “inactive”. In the case of `C[C@@H]1CCCCO[C@@H](CN(C)C(=O)NC2CCCCC2)[C@@H](C)CN([C@H](C)CO)C(=O)c2cc(NC(=O)NC3CCCCC3)ccc2O1`, the cytotoxicity call was “inactive”.

For the compound `CO/N=C1\CN(c2nc3c(cc2F)c(=O)c(C(=O)O)cn3C2CC2)C[C@@H]1CN`, the cytotoxicity call is “inactive”.

With `C[C@@H]1CCCCO[C@@H](CN(C)CC2CCCCC2)[C@H](C)CN([C@@H](C)CO)C(=O)c2cc(NC(=O)c3ccccc3)ccc2O1`, the cytotoxicity call is “inactive”. Regarding `Cc1ccc(S(=O)(=O)Nc2ccc3c(c2)C(=O)N([C@@H](C)CO)C[C@H](C)[C@H](CN(C)Cc2ccc(Oc4ccccc4)cc2)O3)cc1`, the cytotoxicity call was “inactive”. As for `C[C@H](CO)N1C[C@H](C)[C@@H](CN(C)C(=O)C2CCOCC2)Oc2cc(C#Cc3ccncc3)ccc2S1(=O)=O`, the cytotoxicity call was “inactive”.

As to `C[C@H](CO)N1C[C@H](C)[C@@H](CN(C)Cc2ccc(-c3ccccc3)cc2)Oc2ccc(NS(=O)(=O)c3cccs3)cc2C1=O`, the cytotoxicity call is “inactive”. In the case of `CNc1ncnc2c1ncn2[C@@H]1O[C@H](CO)[C@@H](O)[C@H]1O`, the cytotoxicity call is “inactive”.

For `COc1ccc(CN(C)C[C@@H]2OCCCC[C@H](C)Oc3ccc(NC(=O)Nc4ccc(C(F)(F)F)cc4)cc3C(=O)N([C@H](C)CO)C[C@@H]2C)cc1`, the cytotoxicity call was “active”. Consider `CO[C@H]1CN(C)C(=O)c2cc(NC(=O)c3ccc(F)cc3)ccc2OC[C@@H](C)N(C(=O)CN(C)C)C[C@H]1C`, for which the cytotoxicity call is “inactive”.

`C[C@@H]1CCCCO[C@@H](CN(C)Cc2ccncc2)[C@H](C)CN([C@H](C)CO)C(=O)c2cc(NC(=O)Nc3ccc4c(c3)OCO4)ccc2O1`: the cytotoxicity call is “inactive”. To `O=[N+]([O-])c1ccc(O)c2ncccc12` belongs “active”. For the compound `CC(C)NC(=O)N(C)C[C@@H]1Oc2cc(-c3ccccc3F)ccc2S(=O)(=O)N([C@H](C)CO)C[C@@H]1C`, the cytotoxicity call is “inactive”. `C[C@@H]1CCCCO[C@@H](CN(C)S(=O)(=O)c2ccc(Cl)cc2)[C@H](C)CN([C@@H](C)CO)C(=O)c2cc(NS(=O)(=O)c3cccs3)ccc2O1`: the cytotoxicity call is “active”. Turning to `C[C@@H]1CCCCO[C@H](CN(C)CC2CCCCC2)[C@@H](C)CN([C@H](C)CO)C(=O)c2cc(NS(=O)(=O)c3ccc(Cl)cc3)ccc2O1`, the cytotoxicity call is “inactive”. `CN(C)CCCNC(=O)C[C@H]1CC[C@H]2[C@@H](COC[C@H](O)CN2S(=O)(=O)c2ccc(F)cc2)O1`: the cytotoxicity call was “inactive”. As for `C=C(C)[C@@H]1CC[C@]2(COC(C)=O)CC[C@]3(C)[C@H](CC[C@@H]4[C@@]5(C)CC[C@H](OC(C)=O)C(C)(C)[C@@H]5CC[C@]43C)[C@@H]12`, the cytotoxicity call is “inactive”. For `C[C@@H]1CCCCO[C@@H](CN(C)C(=O)Cc2ccccc2)[C@@H](C)CN([C@@H](C)CO)C(=O)c2cc(NC(=O)Nc3ccc(C(F)(F)F)cc3)ccc2O1`, the cytotoxicity call was “inactive”.

`CCS(=O)(=O)N1CC[C@]2(CC1)CN([C@H](CO)c1c2c2ccc(cc2n1C)OC)C(=O)c1cccc(c1)F`: the cytotoxicity call is “inactive”.

In the case of `CCC(=O)Nc1ccc(Cl)cc1`, the cytotoxicity call was “inactive”.

For the compound `COCCCOc1ccnc(CS(=O)c2nc3ccccc3[n-]2)c1C.[Na+]` (stereo not given), the cytotoxicity call is “inactive”. As to `COC(=O)c1c2oc(c1C(=O)OC)C(=O)N(C)Cc1cn(nn1)C[C@@H](Cc1ccccc1)NC(=O)N[C@H](COC(=O)NCCCCCC(=O)NO)CC2`, the cytotoxicity call was “inactive”. Consider `CCCCC(=O)c1ccc(O)cc1`, for which the cytotoxicity call was “inactive”. Under `Cc1cc(C(=O)N2CCCC[C@@H]2CCOc2cccc(CN(C)Cc3cccc4cccnc34)c2)c(=O)[nH]c1C` stands “inactive”; under `C[C@H]1CN([C@@H](C)CO)C(=O)c2cc(NS(=O)(=O)c3ccc(F)cc3)ccc2O[C@H]1CN(C)Cc1ccc(-c2ccccc2)cc1`, “inactive”; under `CN(C)CCNC(=O)c1ccccn1`, “inactive”. Consider `C/C=C/C[C@@H](C)[C@@H](O)[C@H]1C(=O)N[C@@H](CC)C(=O)N(C)CC(=O)N(C)[C@@H]([C@@H](C)CC)C(=O)N[C@@H](C(C)C)C(=O)N(C)[C@@H](CC(C)C)C(=O)N[C@@H](C)C(=O)N[C@H](C)C(=O)N(C)[C@@H](CC(C)C)C(=O)N(C)[C@@H](CC(C)C)C(=O)N(C)[C@@H](C(C)C)C(=O)N1C`, for which the cytotoxicity call is “inactive”. `C[C@H](CO)N1C[C@H](C)[C@H](CN(C)C(=O)NC2CCCCC2)OCc2ccccc2-c2c(n(C)c3ccccc23)C1=O`: the cytotoxicity call is “active”. `CC(C)NC(=O)N(C)C[C@H]1Oc2ccc(NC(=O)CCN3CCOCC3)cc2C(=O)N([C@H](C)CO)C[C@H]1C`: the cytotoxicity call is “inactive”. `C[C@@H]1CN([C@@H](C)CO)C(=O)Cc2cc(NC(=O)CCC(F)(F)F)ccc2O[C@H]1CN(C)Cc1ccc(C(F)(F)F)cc1`: the cytotoxicity call is “inactive”. For the compound `C[C@@H]1CCCCO[C@@H](CN(C)Cc2ccc(C(=O)Nc3ccccc3N)cc2)[C@@H](C)CN([C@H](C)CO)C(=O)c2cc(NC(=O)CCC(F)(F)F)ccc2O1`, the cytotoxicity call is “inactive”. Consider `C[C@@H]1CN([C@H](C)CO)C(=O)Cc2cc(NC(=O)Cc3ccccc3)ccc2O[C@@H]1CN(C)Cc1ccc(Cl)c(Cl)c1`, for which the cytotoxicity call is “active”. Consider `C[C@H](CO)N1C[C@H](C)[C@@H](CN(C)Cc2ccc(-c3ccccc3)cc2)Oc2c(NC(=O)Nc3ccc(F)cc3)cccc2C1=O`, for which the cytotoxicity call is “inactive”. On to `COCC(=O)Nc1ccc2c(c1)OC[C@H](C)N(C(=O)Cc1cccnc1)C[C@@H](C)[C@H](OC)CN(C)C2=O`, for which the cytotoxicity call was “inactive”. In the case of `C[C@H]1CN([C@@H](C)CO)S(=O)(=O)c2ccc(C#Cc3ccncc3)cc2O[C@@H]1CN(C)S(=O)(=O)c1ccccc1`, the cytotoxicity call is “active”. `C[C@@H]1CN([C@H](C)CO)C(=O)Cc2cc(NC(=O)Nc3ccc4c(c3)OCO4)ccc2O[C@@H]1CN(C)Cc1ccc(C(=O)Nc2ccccc2N)cc1`: the cytotoxicity call is “active”.

Turning to `C[C@@H]1CN([C@H](C)CO)C(=O)c2cc(NC(=O)Cn3cnnn3)ccc2O[C@H]1CN(C)S(=O)(=O)c1ccc(F)cc1`, the cytotoxicity call is “inactive”. As to `Nc1cc([N+](=O)[O-])ccc1C(=O)O`, the cytotoxicity call was “inactive”. To `Cc1ccc(S(=O)(=O)Nc2ccc3c(c2)C(=O)N([C@@H](C)CO)C[C@H](C)[C@@H](CN(C)S(C)(=O)=O)OCCCC[C@H](C)O3)cc1` belongs “inactive”. As to `C[C@@H]1CN([C@H](C)CO)C(=O)c2cc(NC(=O)C3CCCCC3)ccc2O[C@@H](C)CCCCO[C@H]1CN(C)C(=O)Nc1ccc2c(c1)OCO2`, the cytotoxicity call was “inactive”. On to `C[C@H]1CN([C@@H](C)CO)C(=O)Cc2cc(NC(=O)Nc3ccccc3)ccc2O[C@H]1CN(C)S(=O)(=O)c1cn(C)cn1`, for which the cytotoxicity call was “inactive”. As for `CCOc1nc2cccc(C(=O)O[C@@H](C)OC(=O)OC3CCCCC3)c2n1Cc1ccc(-c2ccccc2-c2nn[nH]n2)cc1`, the cytotoxicity call is “inactive”. Consider `CC(=O)N1CCc2n[nH]c(C(=O)N3CCOCC3)c2C1`, for which the cytotoxicity call was “inactive”. Regarding `C[C@@H]1CCCCO[C@@H](CN(C)CC2CC2)[C@@H](C)CN([C@H](C)CO)C(=O)c2cc(NS(C)(=O)=O)ccc2O1`, the cytotoxicity call is “inactive”. As to `CC(C)NC(=O)Nc1ccc2c(c1)CC(=O)N([C@@H](C)CO)C[C@@H](C)[C@@H](CN(C)S(=O)(=O)c1ccc(Cl)cc1)O2`, the cytotoxicity call is “inactive”. As to `COc1ccc(S(=O)(=O)Nc2ccc3c(c2)CC(=O)N([C@H](C)CO)C[C@@H](C)[C@H](CN(C)S(=O)(=O)c2ccccc2)O3)cc1`, the cytotoxicity call was “inactive”.

On to `C[C@H](CO)N1C[C@H](C)[C@@H](CN(C)S(=O)(=O)c2ccc(C#N)cc2)OCc2cnnn2CCCC1=O`, for which the cytotoxicity call was “inactive”. Under `C[C@H](CO)N1C[C@H](C)[C@H](CN(C)C(=O)Nc2ccc3c(c2)OCO3)Oc2ccc(NS(=O)(=O)c3cn(C)cn3)cc2CC1=O` stands “inactive”; under `COc1ccc(CN(C)C[C@@H]2OCCCC[C@H](C)Oc3ccc(NC(=O)NC4CCCCC4)cc3C(=O)N([C@@H](C)CO)C[C@@H]2C)cc1`, “active”; under `C[C@H](CO)N1C[C@H](C)[C@H](CN(C)C(=O)Nc2cccc3ccccc23)Oc2c(NC(=O)Nc3ccc(C(F)(F)F)cc3)cccc2C1=O`, “active”. To `c1ccc(CNc2ccc3c(ccc4c5ccccc5[nH]c34)n2)cc1` belongs “active”; to `Cc1cccnc1[C@@H](NC(=O)C1CCN(Cc2ccc(Cl)c(Cl)c2)CC1)c1ccc(Cl)cc1`, “active”.

These data come from the antibiotic and cytotoxicity screens of Wong et al. (2023).
